From PubChem BioAssay (Tox21)
Inconclusive results are not listed. Where a call stands in place of a potency, no number is given. Calls of active or inactive are those of the source. The call rests on the fitted dose curve; in most records, active means well fitted inhibition curve with a large enough effect in the repeat runs; inconclusive means weak or mixed curves, or effect the other way; inactive means no such curve, though single readings can be large or run the other way.

experiment: qHTS assay to identify small molecule antagonists of the retinoic acid receptor (RAR) signaling pathway (AID 1159552; further: nearly all actives have a fitted effect of over 50% in size); settings: C3RL4 RARE luciferase reporter, retinol-stimulated, 6 h; series mostly up to 92.4 µM
Source text: National Center for Advancing Translational Sciences [NCATS]
NIH Chemical Genomics Center [NCGC]
U.S. Environmental Protection Agency [EPA]
National Institutes of Environmental Health Sciences [NIEHS]
National Toxicology Program [NTP]
U.S. Food and Drug Administration [FDA]
All-trans Retinoic acid (atRA) is the potent natural metabolite of retinol and plays an important role in normal embryonic development and maintenance of cellular phenotype in adult animals. atRA is the activating ligand for the retinoic acid receptors (RARs) which form heterodimers with retinoid X receptors (RXRs) on the retinoic acid response element (RARE). Through activation of the RAR/RXRs nuclear receptors, atRA regulates the transcription of a large number of protein-coding genes and regulatory RNAs. Intracellular levels of atRA are controlled by the retinol signaling pathway (RSP) that regulates the biosynthesis and catabolism of atRA to maintain physiological levels. Chemicals that interfere with the RSP can cause abnormal intracellular levels of atRA and therefore are potential developmental toxicants. To assess compounds for the potential adverse effect on embryonic development through interfering with retinol signaling, a cell-based RARE luciferase reporter gene assay was used. C3RL4 cell line (OARSA/CFSAN/FDA, Laurel, MD) was used to screen Tox21 10K compound library for identifying inhibitors of the RSP.
Tox21 Assay Protocol Summary:
C3RL4 cells were seeded at 1,000/well in 4 uL of assay medium into white solid 1,536-well tissue culture plates (Greiner Bio-One North America Inc. Monroe, NC) using a Multidrop Combi (Thermo Scientific, Waltham, MA) dispenser. After incubation at 37 C and 5% CO2 for an overnight, 23 nL of compounds dissolved in DMSO, positive control or DMSO only were transferred by a Pintool station (Kalypsys, San Diego, CA). One ul of 1 uM (final concentration) of Retinol was added right after the compound addition by using a Flying Reagent Dispenser (FRD) (Aurora Discovery, San Diego, CA). After 6 hr incubation at 37 C and 5% CO2, 5 uL of Amplite Luciferase reagent (AAT Bioquest Inc. Sunnyvale, CA) was added to each assay plate using an FRD. Luminescence was quantified on a ViewLux plate reader (PerkinElmer, Waltham, MA) after 30 min incubation at room temperature.
Potency means the concentration at half of the fitted maximal effect.

Compound | Potency | activity, negative = inhibition
Cc1cc(C(F)(C(F)(F)F)C(F)(F)F)ccc1NC(=O)c1cccc(I)c1C(=O)NC(C)(C)CS(C)(=O)=O | inactive | –
Cc1ccc(OP(=O)(Oc2ccccc2)Oc2ccccc2)cc1 | inactive | –
O=C(CCl)C(Cl)Cl | 15.5 µM (active) | –
[Cl][Sn]([c]1ccccc1)([c]1ccccc1)[c]1ccccc1 | 0.092 µM (active) | –
CC(C)(C)c1cc([N+](=O)[O-])cc(C(C)(C)C)c1O | 15.4 µM (active) | –
FC(Cl)(Cl)Cl | inactive | –
Oc1ccc(C2(c3ccc(O)cc3)CCCCC2)cc1 | 41 µM (active) | –
C[C@]12CC[C@H]3[C@@H](CCC4=CC(=O)CC[C@@]43C)[C@@H]1CC[C@@H]2O | 48.2 µM (active) | –
N#CCCO | inactive | –
N#Cc1ccc(O)cc1 | inactive | –
N#CCCSCCC#N | inactive | –
ClC1=C(Cl)[C@]2(Cl)[C@@H]3[C@@H](Cl)[C@@H](Cl)C[C@@H]3[C@@]1(Cl)C2(Cl)Cl | inactive | –
CCCCCCCCCC[N+](C)(C)CCCCCCCCCC | 12.2 µM (active) | –
C[As+](C)(C)CC(=O)[O-] | inactive | –
O=[N+]([O-])c1c2ccccc2cc2ccccc12 | inactive | –
C[C@@H]1CC[C@@]2(OC1)O[C@H]1[C@@H](O)[C@H]3[C@@H]4CC[C@H]5C[C@@H](O[C@@H]6O[C@H](CO)[C@H](O[C@@H]7O[C@H](CO)[C@@H](O)[C@H](O[C@@H]8OC[C@@H](O)[C@H](O)[C@H]8O)[C@H]7O[C@@H]7O[C@H](CO)[C@@H](O)[C@H](O[C@@H]8O[C@H](CO)[C@@H](O)[C@H](O)[C@H]8O)[C@H]7O)[C@H](O)[C@H]6O)[C@H](O)C[C@]5(C)[C@H]4CC[C@]3(C)[C@H]1[C@@H]2C | 20.5 µM (active) | –
CC(C)OC(=O)C(O)(c1ccc(Cl)cc1)c1ccc(Cl)cc1 | 43.3 µM (active) | –
Clc1ccc(C(Cl)(Cl)Cl)c(Cl)c1 | inactive | –
N#CSCSC#N | 24.9 µM (active) | –
Brc1c(Br)c(Br)c(Oc2c(Br)c(Br)c(Br)c(Br)c2Br)c(Br)c1Br | – | -8.07% [at 19 µM] (inactive)

Compound | Potency | activity, negative = inhibition
CCCN(CC)CC1COC2(CCC(C(C)(C)C)CC2)O1 (stereo not given) | inactive | –
CCCCCCCCCCBr | inactive | –
CCOP(=S)(OCC)SCS(=O)(=O)CC | inactive | –
C[C@H]1CC[C@@H]2[C@@H](C)[C@H]3[C@H](C[C@H]4[C@@H]5CC=C6CC(O[C@@H]7O[C@H](CO)[C@H](O)[C@H](O[C@@H]8O[C@H](CO)[C@@H](O)[C@H](O)[C@H]8O)[C@H]7O[C@H]7O[C@@H](C)[C@H](O)[C@@H](O)[C@H]7O)CC[C@]6(C)[C@H]5CC[C@]34C)N2C1 (stereo not given in full) | 28.2 µM (active) | –
Clc1ccc(Oc2ccccc2)cc1 | inactive | –
COCC(=O)N(c1c(C)cccc1C)[C@H](C)C(=O)OC | inactive | –
CCOC(=O)OC1=C(c2cc(C)ccc2C)C(=O)NC12CCC(OC)CC2 (stereo not given) | 43.2 µM (active) | –
C[C@@H](Oc1ccc(Cl)cc1Cl)C(=O)O | inactive | –
Clc1ccc(CCC(Cn2ccnc2)Sc2c(Cl)cccc2Cl)cc1 (stereo not given) | inactive | –
COc1ccc(/C(=C/C(=O)N2CCOCC2)c2ccc(Cl)cc2)cc1OC | inactive | –
CNC(C)Cc1ccc2c(c1)OCO2 (stereo not given) | inactive | –
CCSC(C)CC1CC(=O)C(/C(CC)=N/OC/C=C/Cl)=C(O)C1 (stereo not given) | inactive | –
O=[N+]([O-])c1ccc2ccc3cccc4ccc1c2c34 | inactive | –
O=CC(Br)(Br)Br | 27.2 µM (active) | –
C=CCC1=C(C)C(OC(=O)C2C(C=C(C)C)C2(C)C)CC1=O (stereo not given) | 61.1 µM (active) | –
COc1ccc([N+](=O)[O-])cc1O | inactive | –
CC(C)CCCCCOC(=O)c1ccccc1C(=O)OCCCCCC(C)C | inactive | –
N#CCCC(Br)(C#N)CBr (stereo not given) | 21.7 µM (active) | –
ClCc1ccccc1CCl | inactive | –
ClC(Cl)=C(c1ccc(Cl)cc1)c1ccc(Cl)cc1 | inactive | –
